High-throughput results as filed in PubChem BioAssay.
Giardia FBPA inh – inhibitors of Giardia lamblia fructose-1,6-bisphosphate aldolase. 290,000 compounds, 0.71% hits. Potency, µM (highest dose often 59.6 µM), for the others: top-dose activity, negative = inhibition, actives largely listed as inhibitors. A8B2U2. AID 2451. purified Giardia FBPA; also: nearly all actives have a fitted effect of over 55% in size
Target sequence (A8B2U2 whole entry, looked up): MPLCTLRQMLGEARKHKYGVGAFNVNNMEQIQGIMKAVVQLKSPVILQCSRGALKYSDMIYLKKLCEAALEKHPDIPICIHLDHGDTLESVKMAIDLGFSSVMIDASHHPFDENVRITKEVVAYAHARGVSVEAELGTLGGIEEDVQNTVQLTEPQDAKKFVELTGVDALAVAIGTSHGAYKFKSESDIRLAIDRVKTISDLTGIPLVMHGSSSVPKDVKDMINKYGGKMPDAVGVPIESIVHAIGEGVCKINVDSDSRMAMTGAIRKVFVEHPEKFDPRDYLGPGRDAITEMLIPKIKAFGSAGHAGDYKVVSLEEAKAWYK
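40 nM FBPA preincubated 10 min at RT with compound (up to 57.5 uM final), then substrate plus GAPDH/TPI/NAD/arsenate coupling and diaphorase/resazurin added. Fluorescence read after 20 min at RT, 525/598 nm.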
AmpC inh no detg – inhibitors of E. coli AmpC beta-lactamase without detergent; AmpC nitrocefin hydrolysis, absorbance 480 nm, 0.0001% Triton; Potency, µM (series often up to 57.1 µM), for the others: at the top dose activity change, negative = inhibition, hits mostly inhibitors; AID 485341; 330,000 compounds, 0.52% hits;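 also: plate controls were no compound for no effect and no enzyme for full effect; nearly all actives have a fitted effect of over 20% in size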
Target sequence (P00811 whole entry, looked up): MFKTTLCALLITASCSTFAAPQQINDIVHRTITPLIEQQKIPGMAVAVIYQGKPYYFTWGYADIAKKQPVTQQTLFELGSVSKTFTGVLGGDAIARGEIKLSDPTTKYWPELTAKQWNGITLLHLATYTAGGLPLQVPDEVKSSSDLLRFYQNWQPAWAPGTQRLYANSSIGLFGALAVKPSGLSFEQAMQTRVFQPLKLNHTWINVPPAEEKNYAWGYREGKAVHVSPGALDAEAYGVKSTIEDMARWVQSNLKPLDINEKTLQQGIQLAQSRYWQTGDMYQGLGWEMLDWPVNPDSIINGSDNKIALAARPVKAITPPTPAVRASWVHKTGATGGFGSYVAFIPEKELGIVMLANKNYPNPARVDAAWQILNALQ
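20 mM phosphate pH 7.0 + 0.01% (detergent screen) or 0.0001% Triton X-100; 5.3 nM AmpC reagent; cpd preinc 15 min RT; nitrocefin (800 uM stock) to start; A480 q20 s × 4 min; Activity was normalised to no-enzyme and no-compound control wells.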
AmpC detergent – blocks E. coli AmpC beta-lactamase in detergent assay; P00811; AmpC hydrolysis of nitrocefin, absorbance 480 nm, 0.01% Triton; 370,000 compounds, 0.041% hits; Potency, µM (series often up to 114 µM), without a hit: top-dose activity change, negative = inhibition, most hits filed as inhibitors; AID 485294;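 also: 0% = no-compound wells and -100% = no-enzyme wells; nearly all actives have a fitted effect of over 25% in size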
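20 mM phosphate pH 7.0 + 0.01% (detergent screen) or 0.0001% Triton X-100; 5.3 nM AmpC reagent; cpd preinc 15 min RT; nitrocefin (800 uM stock) to start; A480 q20 s × 4 min; Activity was normalised to no-enzyme and no-compound control wells.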
Sm TGR block – S. mansoni TGR enzyme inhibition. Q962Y6. purified TGR, DTNB reduction, TNB absorbance 405 nm. Potency, µM (highest dose often 114 µM), inactives show at the top dose activity change, negative = inhibition, most hits filed as inhibitors. 360,000 compounds, 3% hits. AID 485364; also: nearly all actives have a fitted effect of over 60% in size
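TGR 20 nM + NADPH 100 uM (dispensed conc.), cpd preinc 15 min RT; start with NADPH (500 uM addition) then DTNB (15 mM addition). Kinetic TNB absorbance, 405 nm filter. Four-parameter Hill fit across titration.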
Active calls of the source: *; ? = inconclusive; / = no result shown. Compounds with a hit are over-represented: about 3.6% of the library has one in this group of screens. Calls follow the shape of the dose curve; as a rule, active = well fitted curve in the direction sought with a large enough effect; inconclusive = small, poorly fitted or top-dose-only effect, or another doubt; inactive = no such curve, though single readings can be large; an effect the other way counts as inactive or inconclusive. Unless noted, % is scaled to controls: 0 for no effect and ±100 for the full control effect; potency is read from the fitted curve at half-maximal effect.

SMILES	Giardia FBPA inh	AmpC inh no detg	AmpC detergent	Sm TGR block
Cc1ccc(NC(=O)C2CCCN2C(=O)OCc2ccccc2)c(O)c1 (stereo unspecified)	-3.0%	-7.8%	-6.4%	1.9%
COc1ccc(C(=O)Nc2ccc3ccccc3c2)cc1	-0.4%	-24.4%	8.3%	?
COC(=O)C1=C(c2cccc(C#N)c2)C[C@@H]2CC[C@H]1N2C(=O)NCCO	/	-10.3%	-4.2%	-21.3%
COc1ccc(N2C(=O)CC(N3CCC(n4c(=O)[nH]c5ccccc54)CC3)C2=O)cc1 (stereo unspecified)	1.4%	33.0%	-3.9%	35.5µM*
CN(C)C(=O)c1ccc(-n2cccn2)nc1	0.4%	-18.6%	?	-1.4%
O=C(COC(=O)/C=C/c1ccco1)NCc1ccco1	-0.1%	-23.1%	1.0%	?
Cc1cccc(NC(=O)CN2C(=O)C(c3ccccc3)=NC23CCC(C)CC3)c1 (stereo unspecified)	/	/	16.9%	11.7%
CC(C)(C)CC(=O)Nc1cc(S(=O)(=O)N2CCCCCC2)ccc1Cl	0.1%	-2.7%	-9.6%	-3.0%
N[C@@H]1CCN(O)C1=O	10.9%	/	/	/
COc1ccc(C2=CC(c3ccc(OC)c(OC)c3)n3nnnc3N2)c(OC)c1 (stereo unspecified)	-14.2%	48.0%	?	39.8µM*
CCOC(=O)C1CC(c2ccccc2)=NNC1=O (stereo unspecified)	-1.8%	-9.6%	-2.7%	/
CCC1(c2ccccc2)C(=O)N(C(=O)OC(C)(C)C)N1C(=O)OC(C)(C)C (stereo unspecified)	/	-0.4%	-7.4%	-25.2%
CC(=O)CC(=O)Nc1ccc(C(N)=O)cc1	-12.5%	-18.5%	-0.4%	10.0%
COc1ccccc1CNC(=O)CS(=O)Cc1nc(-c2ccc(OC)c(OC)c2)oc1C (stereo unspecified)	3.1%	89.8%	-1.2%	?
CCOc1ccc(NC(=O)c2c(NCc3sccc3C)sc3c2CCCCC3)cc1	/	/	2.1%	7.94µM*
CC(O)(CS(=O)(=O)Cc1ccccc1)c1ccc(Cl)cc1 (stereo unspecified)	11.5%	-26.9%	5.1%	-1.7%
O=C(COC(=O)/C=C/c1ccco1)NCc1ccc(Cl)cc1Cl	/	-37.5%	/	/
Cc1cc([N+](=O)[O-])nn1CC(=O)c1ccccc1	3.0%	-14.1%	-4.7%	21.0%
CC1=N/C(=C/c2ccco2)C(=O)O1	?	-29.5%	6.5%	28.2µM*
CCCSc1nc(O)c(C(c2ccc(OC)c(O)c2)c2c(O)nc(SCCC)n(C)c2=O)c(=O)n1C	3.2%	?	-1.1%	12.6µM*
COC(=O)c1c(C)[nH]c(O)c1C=Nc1ccc(C#N)cc1	15.8µM*	-22.7%	2.3%	12.6µM*
CCc1ccccc1NC(=O)Cn1nnc(-c2nc(-c3ccc(C)cc3)no2)c1N	/	/	2.4%	10.1%
CC(=O)N(C)Cc1ccc(C(=O)CCl)cc1	-19.4%	-9.3%	0.5%	11.2µM*
Cc1cc(C)c(S(=O)(=O)/N=C2\C=C(Nc3ccc(C(=O)O)cc3)C(=O)c3ccccc32)c(C)c1	?	12.6µM*	-12.2%	?
COc1cccc(-c2c(NC(=O)c3ccco3)n(-c3ccc(C)cc3)nc(C)c2=O)c1	0.9%	-1.6%	?	79.4µM*
SMILES	Giardia FBPA inh	AmpC inh no detg	AmpC detergent	Sm TGR block
COCCn1c(C)cc(O)c(C(c2ccccc2)N2CCN(c3ccccc3F)CC2)c1=O (stereo unspecified)	/	/	1.1%	7.08µM*
C/C(=C\C(=S)Nc1ccccc1)Nc1ccc2ccccc2c1	1.99µM*	-13.7%	?	-15.5%
CCc1ccc(NC(=O)C(C)Sc2nc(-c3ccco3)c(C#N)c(=O)[nH]2)cc1 (stereo unspecified)	-8.3%	-31.9%	-12.9%	39.8µM*
CCOC(=O)C1=C(C)OC(N)=C(C#N)C1c1cc2cc(C)ccc2nc1N1CCCCC1 (stereo unspecified)	?	-11.5%	-9.8%	3.55µM*
COc1ccccc1C(=O)Nc1ncc2c(n1)CC(c1ccco1)CC2=O (stereo unspecified)	-22.3%	-12.0%	?	20µM*
COC(=O)COc1cccc2c(=O)n(CC(=O)N3CCCc4ccccc43)ccc12	0.3%	0.631µM*	?	1.5%
O=C(NCC1CCCO1)c1cc(S(=O)(=O)N2CCCCC2)ccc1Cl (stereo unspecified)	/	-6.8%	6.0%	2.82µM*
COc1ccc(N2C(=O)CC(N3CCN(c4nc5ccccc5s4)CC3)C2=O)cc1 (stereo unspecified)	-0.6%	194.7%	-7.5%	20µM*
CCOC(=O)CC(=O)CSc1ccc2nnc(-c3ccccc3)n2n1	3.7%	0.159µM*	2.1%	-28.3%
Clc1ccc(-c2nsc(N3CCOCC3)n2)c(Cl)c1	10.0%	-20.6%	3.8%	-0.1%
COCCn1c(C)cc(O)c(C(=O)Nc2cccc(Cl)c2)c1=O	/	-8.8%	-3.2%	3.7%
COCCN(CC(=O)Nc1cccc(C)c1C)C(=O)CN1C(=O)NC2(CCCCC2)C1=O	/	1.8%	0.7%	-22.2%
O=C(NCc1ccccc1)c1cccc(NC(=O)c2ccco2)c1	-0.9%	-10.8%	-13.1%	0.0%
Oc1c(Br)cc(C2N=C(c3ccccc3)NO2)cc1Br (stereo unspecified)	7.7%	-20.2%	-7.0%	50.1µM*
Cc1ccc(C)c(NC(=O)C2CCCN(c3cnccn3)C2)c1 (stereo unspecified)	/	-19.6%	-1.3%	2.0%
Cc1ccc(SCC(=O)Nc2cc(S(=O)(=O)N3CCCCC3)ccc2C)cc1	/	-19.4%	/	/
Cc1ccc(Cc2c(C)nc3nc(SCC(=O)NCCC(C)C)nn3c2C)cc1	/	/	?	-6.9%
COc1cc(C(=O)NC2CCCNC2)cc(OC)c1OC (stereo unspecified)	1.8%	-5.3%	-1.7%	35.5µM*
O=S(=O)(c1ccccc1)c1nc(-c2ccc(F)cc2)oc1NCC1CCCO1 (stereo unspecified)	/	-8.4%	-4.6%	44.7µM*
Cc1cc(O)c(C(c2cccc(Cl)c2)N2CCN(c3ccccc3)CC2)c(=O)n1Cc1ccco1 (stereo unspecified)	/	/	23.4%	3.98µM*
CSc1ccc(C(=O)C2CCCN(C(=O)c3nonc3C)C2)cc1 (stereo unspecified)	1.5%	68.3%	-10.7%	13.5%
CCOc1ccc(C=NNc2ccc(S(=O)(=O)Nc3ccccc3C(=O)O)cc2[N+](=O)[O-])cc1	/	28.2µM*	/	/
COc1cccc(C2=CC(c3cccc(OC)c3OC(F)F)n3nnnc3N2)c1 (stereo unspecified)	-13.2%	-16.4%	?	-6.0%
CCOC(=O)C1CCN(Cc2cc(=O)oc3c(C)c(C)ccc23)CC1	6.4%	6.3%	-2.8%	-1.6%
